Assay results reported in PubChem BioAssay (NCATS).
Records with an inconclusive call do not appear. Active and inactive are the calls of the source. Calls come from the whole dose curve; as a rule, active = well fitted activation curve with a large enough effect; inconclusive = small, poorly fitted or top-dose-only effect; inactive = no such curve, though single readings can be large or run the other way.

Target: Cellular tumor antigen p53 (Homo sapiens) (UniProt P04637)
Assay: Primary qHTS for small molecule compounds that upregulate eGFP-tagged delta133p53alpha (in N-terminal) cells. (AID 2060322);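 note: cells pre-induced with doxycycline then dosed without doxycycline; series mostly up to about 56 µM; 0% = DMSO vehicle and 100% = reference activator; nearly all actives have a fitted effect of over 75% in size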
Details: NCI-H358 eGFP-delta133p53alpha fluorescence, 24 h; activation: stronger effect = higher value
Summary of the method: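 NCI-H358 cells pre-induced 24 h with 10 ng/ml doxycycline for eGFP-delta133p53alpha, plated dox-free and exposed 24 h at 37C to titrated compounds. Fixed, Hoechst-stained; gated GFP peak intensity by laser scanning cytometry, normalized to DMSO (0%) and 57.5 uM 5-azacytidine (100%).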

Sequence of Cellular tumor antigen p53 (Homo sapiens) (P04637 whole entry, looked up): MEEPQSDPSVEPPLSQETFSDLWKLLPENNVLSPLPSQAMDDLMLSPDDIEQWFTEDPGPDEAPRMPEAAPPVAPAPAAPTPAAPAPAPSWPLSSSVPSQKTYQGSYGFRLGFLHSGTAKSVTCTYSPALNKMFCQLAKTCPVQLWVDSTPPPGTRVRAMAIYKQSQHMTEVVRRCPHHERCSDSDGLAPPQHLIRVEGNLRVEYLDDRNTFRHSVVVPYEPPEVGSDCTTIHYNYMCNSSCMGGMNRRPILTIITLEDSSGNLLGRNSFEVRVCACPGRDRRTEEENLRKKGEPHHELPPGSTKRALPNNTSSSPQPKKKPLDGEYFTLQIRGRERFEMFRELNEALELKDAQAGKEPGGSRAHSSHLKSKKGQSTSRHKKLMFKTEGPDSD

SMILES | activation
NC(=O)CC[C@@H](N)C(=O)O | 1.69% (inactive)
COc1c(C)c2c(c(O)c1CC=C(C)CCC(=O)O)C(=O)OC2 | -14.1% (inactive)
CN1[C@@H]2CC(OC(=O)[C@H](CO)c3ccccc3)C[C@H]1[C@@H]1O[C@@H]12 (some centres not stated) | -10.7% (inactive)
Nc1ccc(S(=O)(=O)Nc2ncccn2)cc1 | -6.74% (inactive)
CC(=O)[C@@]1(O)CC[C@H]2[C@@H]3C[C@H](C)C4=CC(=O)CC[C@]4(C)[C@H]3CC[C@@]21C | -5.86% (inactive)
C/C(=N\O)[C@@H](C)NCC(C)(C)CN[C@H](C)/C(C)=N/O | -12.6% (inactive)
O=C(O)Cn1cnnn1 | -6.21% (inactive)
CC1(C)OC(=O)NC1=O | -15.3% (inactive)
CC(=O)Nc1ccc(/C=N/NC(N)=S)cc1 | -14.2% (inactive)
O=c1cc(CO)occ1O | -9.6% (inactive)
CN1[C@H]2CC(OC(=O)[C@@H](CO)c3ccccc3)C[C@H]1[C@H]1O[C@H]12 (some centres not stated) | 6.53% (inactive)
CCCCOc1ccc(OCCCN2CCOCC2)cc1 | 22.6% (inactive)
Nc1ccc(S(=O)(=O)Nc2cnc3ccccc3n2)cc1 | -24.3% (inactive)
Cc1cccc(C)c1NC(=O)CN1CCCCCC1 | 6.69% (inactive)
CCC(=O)NC[C@H](Cc1ccc(OCCc2nc(-c3ccccc3)oc2C)cc1)NC(C)=CC(=O)c1ccc(C(F)(F)F)cc1 | 17.2% (inactive)
O=c1[nH]c(=O)c2ccccc2o1 | -12.6% (inactive)
Cc1cc2c(OCC(CNC(C)(C)C)OC(=O)c3ccccc3)cccc2[nH]1 (configuration not stated) | 9.6% (inactive)
